Measurements from PubChem BioAssay (EPA / NIEHS).
Active and inactive are the calls of the source. The calls were made as follows: active = hit-call score of the fitted dose curve at least 0.9, where 1 is the maximum; inactive = score below 0.9.

What follows are compounds tested on CFLAR gene, CFLAR (gene 8837) (assay: LTEA_HepaRG_CFLAR: Life Technologies and Expression Analysis (LTEA) Assay for CFLAR gene using HepaRG (AID 2283455)). Conditions: mRNA level, 48 h; actives raise or lower the signal.
How it was run: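 Gain- or loss-of-signal changes in CFLAR transcript were fitted bidirectionally relative to 0.5% DMSO. Cells (HepaRG, duplicate wells) were dosed for 48 h across eight half-log concentrations topping at 100 uM; quantitation by TaqMan qRT-PCR.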

SMILES	outcome	AC50
O=c1c(-c2ccc(O)cc2)coc2cc(O)ccc12	inactive	
Oc1cccc(O)c1	inactive	
O=[N+]([O-])c1ccc(O)cc1	inactive	
CCC(=C(c1ccc(O)cc1)c1ccc(OCCN(C)C)cc1)c1ccccc1		97.3 µM (active)
C#C[C@]1(O)CC[C@H]2[C@@H]3CCC4=CC(=O)CC[C@@H]4[C@H]3CC[C@@]21C	inactive	
COC(=O)CCCCC(=O)OC	inactive	
CCCCCCCCCCCCc1ccccc1S(=O)(=O)O	inactive	
CC(=O)CC(C)(C)O	inactive	
C[C@@H]1C[C@H]2[C@@H]3CCC4=CC(=O)C=C[C@]4(C)[C@@]3(F)[C@@H](O)C[C@]2(C)[C@@]1(O)C(=O)COP(=O)(O)O	inactive	
CC1=C(/C=C/C(C)=C/C=C/C(C)=C/C(=O)O)C(C)(C)CCC1		5.84 µM (active)
O=C(O)c1ccccc1C(c1ccc(O)cc1)c1ccc(O)cc1	inactive	
Nc1cccc2c(N)cccc12	inactive	
CC(O)CO (stereo unspecified)	inactive	
c1ccc2c(c1)ccc1ccccc12	inactive	
CCCCCCCCOC(=O)CCCCCCCCC(=O)OCCCCCCCC	inactive	
Oc1cc2ccccc2c2ccccc12	inactive	

SMILES	outcome	AC50
CC(C)(C)c1cccc(C(C)(C)C)c1O	inactive	
Cc1cc(C)c(O)c(C)c1	inactive	
CCN(CC)CCNc1ccc(CNC=O)c2sc3ccc(OC)cc3c(=O)c12		27.5 µM (active)
Cc1cc(CCN2CCN(c3nsc4ccccc34)CC2)cc2c1NC(=O)CC2(C)C	inactive	
CN(C)C=O	inactive	
OC1CCCCC1	inactive	
CC(=O)NC1(c2cccc(F)c2)CCN(CC[C@@]2(c3ccc(Cl)c(Cl)c3)CN(c3ccccc3)C(=O)CO2)CC1		56.1 µM (active)
CCCCCCCCCCCCN1CCCC1=O	inactive	
CCCCCCCCCCCCCCCS(=O)(=O)Oc1ccccc1	inactive	
N#C[C@@H]1CC(F)(F)CN1C(=O)CNC1CC2CCC(C1)N2c1ncccn1 (stereo partly specified)	inactive	
O=C(O)Cc1cc(I)c(Oc2cc(I)c(O)c(I)c2)c(I)c1		33.5 µM (active)
CN1CCN(c2ccccc2/C=C2\SCCN(c3ccc(Cl)c(Cl)c3)C2=O)CC1	inactive	
CCCCC(CC)COC(=O)CCCCC(=O)OCC(CC)CCCC (stereo unspecified)	inactive	
CCCOC(=O)c1ccc(O)cc1	inactive	
CCCCCCC(=O)O	inactive	
